Laboratory results: PubChem BioAssay AID1159580 (chemical genetic matrix, 2015)
Several values for one entry are separate records, joined by “and”; a condition that tells them apart may be missing. Equal entries are not always repeated. The whole screen tested about 5,500 compounds, of which about 2,000 (36%) were called active. About 18% were inconclusive and are not listed. No stated cut-off is given here; in the data, active means normalized growth mostly below about 0.91 (no sharp cut-off); inconclusive means no clear call, values can overlap the other calls; inactive means mostly above about 0.92. Some of the results follow. The source holds several records for some structures; these can differ, active in one and inactive in another.

Assay: chemical genetic growth profiling, strain panel (AID 1159580);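 further: tested at 20 µM; growth read once vehicle control cultures reached saturation at 30 °C; 1 = growth at the plate median or of vehicle wells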
Settings: growth OD

Measured: normalized growth

CCN(CC)C(=S)SSC(=S)N(CC)CC
0.0528 (active) and 0.999 (inactive): S. cerevisiae deletion strains, locus YPL241C, strain CIN2, stronger effect = lower value
inactive: S. cerevisiae deletion strains, locus YOL147C, strain pex11, stronger effect = lower value 0.946
active: S. cerevisiae deletion strains, locus YKL009W, strain mrt4, stronger effect = lower value 0.606 | S. cerevisiae deletion strains, locus YKL068W, stronger effect = lower value 0.0556 | S. cerevisiae deletion strains, locus YKL085W, strain MDH1 (second series), stronger effect = lower value 0.0512 | S. cerevisiae deletion strains, locus YKL085W, strain MDH1, stronger effect = lower value 0.0512 | S. cerevisiae deletion strains, locus YKL160W, strain elf1, stronger effect = lower value 0.0678 | S. cerevisiae deletion strains, locus YKL190W, strain CNB1, stronger effect = lower value 0.0509 | S. cerevisiae deletion strains, locus YKR001C, strain vps1, stronger effect = lower value 0.0705 | S. cerevisiae deletion strains, locus YKR026C, strain gcn3, stronger effect = lower value 0.0628 | S. cerevisiae deletion strains, locus YKR091W, strain srl3, stronger effect = lower value 0.0583 | S. cerevisiae deletion strains, locus YLL001W, strain dnm1, stronger effect = lower value 0.0613 | S. cerevisiae deletion strains, locus YLL026W, stronger effect = lower value 0.0601 | S. cerevisiae deletion strains, locus YLL041C, strain sdh2, stronger effect = lower value 0.0577 | S. cerevisiae deletion strains, locus YLR027C, strain aat2, stronger effect = lower value 0.0572 | S. cerevisiae deletion strains, locus YLR039C, strain RIC1, stronger effect = lower value 0.0861 | S. cerevisiae deletion strains, locus YLR058C, strain SHM2, stronger effect = lower value 0.0583 | S. cerevisiae deletion strains, locus YLR102C, strain apc9, stronger effect = lower value 0.0612 | S. cerevisiae deletion strains, locus YLR113W, strain HOG1, stronger effect = lower value 0.133 | S. cerevisiae deletion strains, locus YLR221C, strain rsa3, stronger effect = lower value 0.0619 | S. cerevisiae deletion strains, locus YLR258W, strain gsy2, stronger effect = lower value 0.0609 | S. cerevisiae deletion strains, locus YLR262C, strain YPT6 (second series), stronger effect = lower value 0.0822 | S. cerevisiae deletion strains, locus YLR262C, strain YPT6, stronger effect = lower value 0.109 | S. cerevisiae deletion strains, locus YLR268W, strain sec22, stronger effect = lower value 0.061 | S. cerevisiae deletion strains, locus YLR320W, strain mms22, stronger effect = lower value 0.087 | S. cerevisiae deletion strains, locus YLR330W, strain CHS5, stronger effect = lower value 0.0617 | S. cerevisiae deletion strains, locus YLR342W, strain FKS1 (second series), stronger effect = lower value 0.0677 | S. cerevisiae deletion strains, locus YLR342W, strain FKS1, stronger effect = lower value 0.0645 | S. cerevisiae deletion strains, locus YLR357W, strain rsc2, stronger effect = lower value 0.119 | S. cerevisiae deletion strains, locus YLR370C, strain arc18, stronger effect = lower value 0.0622 | S. cerevisiae deletion strains, locus YLR371W, strain rom2, stronger effect = lower value 0.0655 | S. cerevisiae deletion strains, locus YLR384C, strain iki3, stronger effect = lower value 0.0605 | S. cerevisiae deletion strains, locus YLR418C, strain cdc73, stronger effect = lower value 0.0926 | S. cerevisiae deletion strains, locus YML016C, strain PPZ1, stronger effect = lower value 0.052 | S. cerevisiae deletion strains, locus YML032C, strain rad52, stronger effect = lower value 0.263 | S. cerevisiae deletion strains, locus YML120C, strain ndi1, stronger effect = lower value 0.0591 | S. cerevisiae deletion strains, locus YML124C, strain tub3, stronger effect = lower value 0.0572 | S. cerevisiae deletion strains, locus YMR058W, strain fet3, stronger effect = lower value 0.0624 | S. cerevisiae deletion strains, locus YMR078C, strain ctf18, stronger effect = lower value 0.073 | S. cerevisiae deletion strains, locus YMR125W, strain sto1, stronger effect = lower value 0.0735 | S. cerevisiae deletion strains, locus YMR129W, stronger effect = lower value 0.0588 | S. cerevisiae deletion strains, locus YMR205C, strain PFK2, stronger effect = lower value 0.088 | S. cerevisiae deletion strains, locus YMR223W, strain ubp8, stronger effect = lower value 0.0608 | S. cerevisiae deletion strains, locus YMR231W, strain pep5, stronger effect = lower value 0.0654 | S. cerevisiae deletion strains, locus YMR263W, strain SAP30, stronger effect = lower value 0.0587 | S. cerevisiae deletion strains, locus YMR307W, strain GAS1, stronger effect = lower value 0.0974 | S. cerevisiae deletion strains, locus YNL067W, strain RPL9B, stronger effect = lower value 0.0505 | S. cerevisiae deletion strains, locus YNL071W, strain lat1, stronger effect = lower value 0.0618 | S. cerevisiae deletion strains, locus YNL128W, strain TEP1, stronger effect = lower value 0.0626 and 0.0798 | S. cerevisiae deletion strains, locus YNL153C, strain GIM3, stronger effect = lower value 0.0777 | S. cerevisiae deletion strains, locus YNL175C, strain NOP13, stronger effect = lower value 0.342 | S. cerevisiae deletion strains, locus YNL183C, strain NPR1, stronger effect = lower value -0.00035 | S. cerevisiae deletion strains, locus YNL197C, strain WHI3, stronger effect = lower value 0.0658 | S. cerevisiae deletion strains, locus YNL209W, strain ssb2, stronger effect = lower value 0.06 | S. cerevisiae deletion strains, locus YNL224C, strain SQS1, stronger effect = lower value 0.179 | S. cerevisiae deletion strains, locus YNL233W, strain BNI4, stronger effect = lower value 0.0544 | S. cerevisiae deletion strains, locus YNL248C, strain rpa49, stronger effect = lower value 0.0771 | S. cerevisiae deletion strains, locus YNL250W, strain rad50, stronger effect = lower value 0.0637 | S. cerevisiae deletion strains, locus YNL271C, strain bni1, stronger effect = lower value 0.0645 | S. cerevisiae deletion strains, locus YNL298W, strain CLA4, stronger effect = lower value 0.0615 | S. cerevisiae deletion strains, locus YNL307C, strain MCK1, stronger effect = lower value 0.0703 | S. cerevisiae deletion strains, locus YNL322C, strain KRE1 (second series), stronger effect = lower value 0.0666 | S. cerevisiae deletion strains, locus YNR049C, strain mso1, stronger effect = lower value 0.0606 | S. cerevisiae deletion strains, locus YNR052C, strain pop2, stronger effect = lower value 0.138 | S. cerevisiae deletion strains, locus YOL006C, strain TOP1, stronger effect = lower value 0.104 | S. cerevisiae deletion strains, locus YOL012C, strain htz1 0.179 | S. cerevisiae deletion strains, locus YOR001W, strain rrp6, stronger effect = lower value 0.0666 | S. cerevisiae deletion strains, locus YOR061W, strain CKA2, stronger effect = lower value 0.0499 | S. cerevisiae deletion strains, locus YOR069W, strain VPS5, stronger effect = lower value 0.0518 | S. cerevisiae deletion strains, locus YOR070C, strain gyp1, stronger effect = lower value 0.0741 | S. cerevisiae deletion strains, locus YOR080W, strain dia2, stronger effect = lower value 0.0684 | S. cerevisiae deletion strains, locus YOR083W, strain WHI5 (second series), stronger effect = lower value 0.0704 | S. cerevisiae deletion strains, locus YOR083W, strain WHI5, stronger effect = lower value 0.0659 | S. cerevisiae deletion strains, locus YOR106W, strain vam3, stronger effect = lower value 0.0652 | S. cerevisiae deletion strains, locus YOR136W, strain idh2, stronger effect = lower value 0.0727 | S. cerevisiae deletion strains, locus YOR144C, strain elg1, stronger effect = lower value 0.803 | S. cerevisiae deletion strains, locus YOR184W, strain ser1, stronger effect = lower value 0.0638 | S. cerevisiae deletion strains, locus YOR231W, strain MKK1, stronger effect = lower value 0.117 | S. cerevisiae deletion strains, locus YOR265W, strain rbl2, stronger effect = lower value 0.0575 | S. cerevisiae deletion strains, locus YOR270C, strain vph1, stronger effect = lower value 0.0967 | S. cerevisiae deletion strains, locus YOR290C, strain snf2, stronger effect = lower value 0.627 | S. cerevisiae deletion strains, locus YOR316C, strain cot1, stronger effect = lower value 0.0596 | S. cerevisiae deletion strains, locus YPL051W, strain arl3, stronger effect = lower value 0.0672 | S. cerevisiae deletion strains, locus YPL055C, strain LGE1, stronger effect = lower value 0.0641 | S. cerevisiae deletion strains, locus YPL078C, strain atp4, stronger effect = lower value 0.0676 | S. cerevisiae deletion strains, locus YPL106C, strain sse1, stronger effect = lower value 0.103 | S. cerevisiae deletion strains, locus YPL240C, strain hsp82, stronger effect = lower value 0.0557 | S. cerevisiae deletion strains, locus YPL256C, strain CLN2, stronger effect = lower value 0.13 | S. cerevisiae deletion strains, locus YPR119W, strain clb2, stronger effect = lower value 0.0619 | S. cerevisiae deletion strains, locus YPR141C, strain kar3, stronger effect = lower value 0.0641 | S. cerevisiae deletion strains, locus YPR163C, strain tif3, stronger effect = lower value 0.0693 | S. cerevisiae deletion strains, locus YPR167C, strain met16, stronger effect = lower value 0.0622 | S. cerevisiae deletion strains, strain wtn01, stronger effect = lower value 0.0586 | S. cerevisiae strains, strain wild type, stronger effect = lower value 0.05
0.0502 (active) and 0.997 (inactive): S. cerevisiae deletion strains, locus YNL322C, strain KRE1, stronger effect = lower value
0.0635 (active) and 0.949 (inactive): S. cerevisiae deletion strains, locus YJR075W, strain HOC1, stronger effect = lower value
